PubChem BioAssay (NCI)
Where “and” joins values, the source holds several entries; their conditions need not be identical. Equal entries are not always repeated. About 83,000 compounds went through this panel and 20% of them were active in at least one assay; those are over-represented in the sample as a whole.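 Treatment: one concentration, 48 hours, 96-well format. Scoring: percent growth, with anything below 10 considered active.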 Calls of active or inactive are those of the source.

Each molecule was assayed on MDA-MB-468 breast (assay: NCI-60 one-dose screen, 48 h (100 = growth as untreated, 0 = no growth, -100 = all killed)). Details: 10 µM unless noted.

SMILES | growth
O=C1C=C(c2ccccc2)C(O)(c2ccccc2)C1 (stereo unspecified) | 108% (inactive)
CCN1CCN(c2cc(C)nc(N(CCCNc3ccnc4cc(Cl)ccc34)Cc3cccs3)n2)CC1 | -26.4% (active)
CC(C)[C@H]1CCC2=C3CC[C@]45OC(=O)[C@@]6(CCC(C)(C)C[C@H]64)CC[C@@]5(C)[C@]3(C)CC[C@@]21C | 76.4% [100 µM] (inactive)
CCOC(=O)c1cc(C(=O)c2ccc(O)c(O)c2)n2ccc(-c3ccn4c(C(=O)c5ccc(O)c(O)c5)cc(C(=O)OCC)c4c3)cc12 | 112% (inactive)
O=C(C1=Cc2cc3ccccc3n2Cc2cnnn21)c1ccc(F)cc1 | 99.4% (inactive)
Cc1cc(Cl)c2c(N(C)C)cccc2n1 | 77.4% (inactive)
CCOC(=O)C1C(C(=O)OCC)C2C(=O)C3C(C(=O)OCC)C(C(=O)OCC)C3C(=O)C12 (stereo unspecified) | 98.5% (inactive)
COC(=O)c1cc2c(=O)[nH]cc3c2c(n1)CCC3 | 97.7% (inactive)
COc1cc2cc(Oc3ccc(NC(=O)c4ccc(Cl)c(C(F)(F)F)c4)cc3)c(C)nc2cc1OC | 6.44% (active)
Cc1nc(N2CCOCC2)sc1S(N)(=O)=O | 97% (inactive)
O=C1CSC(=S)N1CCc1ccc(O)cc1 | 40.5% (inactive)
O=[N+]([O-])c1cccc(N=Cc2ccccc2)c1 | 106% (inactive)
CC(=O)N1c2ccccc2NC2=C(C(=O)NC2(C)C)C1c1ccco1 (stereo unspecified) | 65.9% (inactive)
O=C(CN1C=NC2C(N3CCOCC3)=NC=NC21)c1cccc2ccccc12 (stereo unspecified) | 85.9% (inactive)
Cc1cc(C)c2c(c1)N(C)c1ncnc(-n3c(C)nc4cc(C)ccc43)c1CC2C (stereo unspecified) | 3.92% (active)
CC1=C[C@H]2c3c(c(O)c(O)c4oc5cc(O)cc(O)c5c(=O)c34)[C@H](c3cc(O)c(O)c4oc5cc(O)cc(O)c5c(=O)c34)[C@H]2C(C)(C)C1 | 3.99% (active) and -26.3% (active)
ClC1=C(Cl)C(Cl)=C(Cl)C1=Cc1ccc(Cl)cc1 | 45.3% (inactive)
Cc1ccc(C(=O)/C(=C/c2ccc([N+](=O)[O-])cc2)SCc2ccc(Cl)cc2)cc1 | 72.9% (inactive)

SMILES | growth
CC/C(Cc1ccccc1)=C(\c1ccc(OCCN2CCCCCC2)cc1)c1ccc(OC(=O)NCc2ccccc2)cc1 | 53.3% (inactive)
CC1=C(CCCOC(=O)NCCCl)C2=C(C)C3(CC3)[C@@](C)(O)C(=O)C2=C1 | -55% (active)
COc1ccc2c(c1)cn1c3ccc(O)cc3[nH]c(=O)c21 | -6.77% (active)
CC(C)CCN(CCCNc1c2c(nc3ccccc13)CCCC2)CCC(C)C | 57.2% (inactive)
CC(C)(C)c1cc(/C=N/NC(=O)c2ccccc2NC(=O)c2cccs2)c(O)c(C(C)(C)C)c1 | 25.3% (inactive)
CC(C)(C)Nc1c(-c2c3ccccc3cc3ccccc23)nc2ccccn12 | 68.4% (inactive)
O=C1c2ccccc2C(=O)c2c(NCCN=Cc3c(O)ccc4ccccc34)cccc21 | 84.5% (inactive)
CCN(CC)CCOC(=O)c1cc(OCc2ccccc2)c(OCc2ccccc2)c(OCc2ccccc2)c1 | 44% (inactive)
COC(=O)c1c(C)nc(C)c2c1C(=O)C=C(NCc1ccccc1)C2=O | 53.9% (inactive)
CCOC(=O)c1[nH]c(-c2ccc(Cl)cc2)cc1-c1cccnc1 | -1.1% (active)
COc1cc2c(c(OC)c1OC)-c1ccc(NCc3ccccc3)c(=O)cc1[C@@H](NC(C)=O)CC2 | 17.3% (inactive)
CNC(=O)c1c(NC(=O)c2cccc(C(F)(F)F)c2F)sc2c1CCC(=O)C2 | 0.936% (active)
O=[N+]([O-])c1ccc2[nH]c(=S)n(/C=C(/c3ccc(Cl)cc3Cl)S(=O)(=O)Cc3ccc(Cl)cc3Cl)c2c1 | 111% (inactive)
CCOC(=O)c1sc(-c2ccc(OS(=O)(=O)c3ccccc3[N+](=O)[O-])c(C=O)c2)nc1C | 55.4% (inactive)
C=C(C)Cn1c(SCC(=O)c2cccs2)nc2sc3c(c2c1=O)CCCC3 | 68.6% (inactive)
Cc1ccc2nc(-c3ccc(-n4on4-c4ccc(/C=C/c5ccc(-n6on6-c6ccc(-c7nc8ccc(C)cc8s7)cc6)cc5S(=O)(=O)O)c(S(=O)(=O)O)c4)cc3)sc2c1 | 114% (inactive)
CN(C)CCS(=O)(=O)Nc1cc(-c2ccc3ncc(C#N)c(Nc4ccc(F)c(Cl)c4)c3c2)cnc1Cl | -77.8% (active)
CCC/C=C(\C)C(C)(C#N)C(=O)OCC (stereo unspecified) | 102% (inactive)
